Test systems include HCT-15 colon; SNB-75 CNS; SNB-19 CNS; U251 CNS; PC-3 prostate; SK-MEL-5 melanoma; UACC-62 melanoma; LOX IMVI melanoma; SK-MEL-28 melanoma; SK-MEL-2 melanoma; EKVX NSCLC; SN12C renal; UO-31 renal; TK-10 renal; ACHN renal; CAKI-1 renal; A498 renal; CCRF-CEM leukemia; MOLT-4 leukemia.
Experiment in all cases: NCI-60 one-dose screen, 48 h (100 = growth as untreated, 0 = no growth, -100 = all killed)
Settings in all cases: 10 µM unless noted

This is part of a sample that, as a whole, favours compounds with a hit. Of some 83,000 tested, about 20% had one in any assay.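 Cells were grown in 96-well plates and exposed to the test compound at a single concentration for 48 hours; results are reported as percent growth, with values below 10 considered active.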 Values without a mark were called inactive. The source made the active and inactive calls.

As to `COc1ccc(/C=C(\C#N)C(=O)N2c3ccccc3Sc3ccc(SC)cc32)cc1F`, the growth in the assay on HCT-15 colon was 94.9%; in the assay with SNB-75 CNS, 87.6%; with SNB-19 CNS it was 90.4%; in the assay with U251 CNS, 92.9%; in the assay on PC-3 prostate, 88.9%; in the assay with SK-MEL-5 melanoma, 93%. Also, the growth with UACC-62 melanoma was 71.3%; in the assay on LOX IMVI melanoma, 88.8%; with SK-MEL-28 melanoma, 98.9%; in the assay with SK-MEL-2 melanoma it was 96.2%; in the assay on EKVX NSCLC, 97.8%; with SN12C renal, 99.4%. Moreover, the growth in the assay on UO-31 renal is 76.2%; with TK-10 renal, 97.1%; in the assay on ACHN renal, 88.5%; in the assay on CAKI-1 renal it was 68.9%; in the assay on A498 renal it was 79.5%; in the assay on CCRF-CEM leukemia, 93.9%. Besides, the growth with MOLT-4 leukemia was 82.9%.

For `Cc1nc2ncc(-c3ccc4ncnc(NCc5ccccc5)c4c3)cc2[nH]1`, the growth in the assay on HCT-15 colon was 103%; with SNB-75 CNS it was 13%; in the assay with SNB-19 CNS, 67.7%; with U251 CNS, 75.4%; in the assay with PC-3 prostate, 40.8%; in the assay with SK-MEL-5 melanoma, 82.8%. Besides, the growth in the assay on UACC-62 melanoma is 64.3%; in the assay with LOX IMVI melanoma, 41.3%; in the assay on SK-MEL-28 melanoma, 63.1%; in the assay with SK-MEL-2 melanoma, 74%; in the assay with EKVX NSCLC, 25.3%; in the assay with SN12C renal it was 32.3%. The growth was 45.4% in the assay with UO-31 renal; 22.6% with TK-10 renal; 64.9% in the assay on ACHN renal; 19.3% in the assay on CAKI-1 renal; -18.2% (active) with A498 renal; 68.5% in the assay on CCRF-CEM leukemia. In addition, the growth with MOLT-4 leukemia is 45.2%.

Take `Cc1noc(C)c1CSc1nc2ccccc2n1-c1ccccc1`: the growth with HCT-15 colon is 106%; in the assay with SNB-75 CNS it was 30.9%; with SNB-19 CNS, 96.5%; in the assay with U251 CNS it was 102%; in the assay on PC-3 prostate, 100%; with SK-MEL-5 melanoma, 94.4%. In addition, the growth in the assay with UACC-62 melanoma is 72.5%; with LOX IMVI melanoma, 88.2%; in the assay with SK-MEL-28 melanoma, 111%; in the assay on SK-MEL-2 melanoma, 107%; in the assay on EKVX NSCLC, 65.2%; in the assay with UO-31 renal it was 48.8%. In addition, the growth with TK-10 renal was 58.9%; in the assay on ACHN renal, 96.1%; with CAKI-1 renal, 41.6%; in the assay on A498 renal, 48.1%; in the assay on MOLT-4 leukemia, 97%.

Consider `Cc1cc(S(=O)(=O)N(C)C)cc(NCC(=O)NC(=O)NCC(C)C)c1C`, for which the growth in the assay with HCT-15 colon was 110%; in the assay with SNB-75 CNS, 45%; in the assay with SNB-19 CNS, 105%; with U251 CNS, 108%; with PC-3 prostate, 101%; in the assay on SK-MEL-5 melanoma it was 96.5%. The growth in the assay on UACC-62 melanoma was 91.8%; in the assay with LOX IMVI melanoma it was 96.4%; with SK-MEL-28 melanoma, 102%; in the assay on SK-MEL-2 melanoma, 105%; in the assay with EKVX NSCLC it was 63.1%; in the assay with SN12C renal it was 87.9%. Further, the growth in the assay on UO-31 renal was 57.1%; in the assay with TK-10 renal, 68.2%; with ACHN renal it was 94.4%; with CAKI-1 renal it was 64.3%; with MOLT-4 leukemia it was 96.1%.

In the case of `CNC(=O)c1c(NC(=O)c2cccc(C(F)(F)F)c2F)sc2c1CCC(=O)C2`, the growth is 5.54% (active) in the assay on HCT-15 colon; 0.105% (active) in the assay on SNB-75 CNS; 16.5% in the assay on SNB-19 CNS; 4.78% (active) in the assay on U251 CNS; 14.9% with PC-3 prostate; -83.7% (active) with SK-MEL-5 melanoma. Besides, the growth with LOX IMVI melanoma is 16%; in the assay with SK-MEL-28 melanoma, 47.8%; in the assay on SK-MEL-2 melanoma it was 8.04% (active); in the assay on EKVX NSCLC, 13.1%; in the assay with SN12C renal it was 10%; with UO-31 renal it was -29.2% (active). Besides, the growth in the assay with TK-10 renal was 34.6%; in the assay with ACHN renal, 4.75% (active); in the assay on CAKI-1 renal, -30.6% (active); in the assay with A498 renal, -1.35% (active); in the assay with CCRF-CEM leukemia, 13.6%; with MOLT-4 leukemia it was 7.37% (active).

On to `N#Cc1cnc2ccc(-c3cnc(N)nc3)cc2c1N1CCc2cc(F)c(Cl)cc21`, for which the growth with HCT-15 colon was 4.26% (active); in the assay with SNB-75 CNS, 19.1%; in the assay on SNB-19 CNS it was 12.2%; with U251 CNS, 10.3%; with PC-3 prostate, 2.78% (active); with SK-MEL-5 melanoma, -92.3% (active). The growth is -17.2% (active) in the assay on UACC-62 melanoma; 2.73% (active) in the assay on LOX IMVI melanoma; 7.06% (active) with SK-MEL-28 melanoma; -32.5% (active) with SK-MEL-2 melanoma; -7.03% (active) in the assay on EKVX NSCLC; 15% with SN12C renal. Further, the growth is -6.05% (active) in the assay with UO-31 renal; -20.5% (active) in the assay on TK-10 renal; 7.59% (active) in the assay on ACHN renal; 5.2% (active) with CAKI-1 renal; -49.7% (active) in the assay on A498 renal; 5.74% (active) in the assay on CCRF-CEM leukemia. Moreover, the growth in the assay on MOLT-4 leukemia is 0.22% (active).

As for `CCCn1cnc2c(c1=N)C(c1ccc(Cl)cc1)c1sc3c(CC)cccc3c1O2` (stereo not given), the growth in the assay with HCT-15 colon is 17.6%; in the assay on SNB-75 CNS, -1.58% (active); in the assay on SNB-19 CNS, 23.1%; in the assay with PC-3 prostate, 3.88% (active); in the assay with SK-MEL-5 melanoma, 31%; in the assay with UACC-62 melanoma it was 12.8%. Also, the growth in the assay with LOX IMVI melanoma is 29.3%; in the assay on SK-MEL-28 melanoma, 57.8%; in the assay on SK-MEL-2 melanoma, 22.5%; in the assay with EKVX NSCLC it was 43%; in the assay on SN12C renal, 27.8%; with UO-31 renal it was 32.4%. Further, the growth is 61.1% with TK-10 renal; 35.3% in the assay with ACHN renal; 32.2% in the assay on CAKI-1 renal; -8.25% (active) in the assay with A498 renal; 0.961% (active) in the assay with CCRF-CEM leukemia; 10% in the assay with MOLT-4 leukemia.

For the molecule `Cn1ccnc1C(=O)/C=C/c1ccc(CNC(=O)c2c(F)c(F)c(F)c(F)c2F)cc1`, the growth in the assay on HCT-15 colon is 11.8%; in the assay with SNB-75 CNS, 96.3%; in the assay with SNB-19 CNS, 42.2%; with U251 CNS it was 45.6%; with PC-3 prostate it was 35.2%; in the assay on SK-MEL-5 melanoma, 75.7%. Further, the growth in the assay with UACC-62 melanoma was 54.9%; in the assay with LOX IMVI melanoma, -66.4% (active); in the assay with SK-MEL-28 melanoma, 90.8%; in the assay with SK-MEL-2 melanoma it was 99.4%; with EKVX NSCLC, 93.2%; in the assay with SN12C renal, 44.5%. Also, the growth in the assay with UO-31 renal is 79.7%; with TK-10 renal it was 79.2%; in the assay on ACHN renal, 47.9%; in the assay on CAKI-1 renal it was 76%; in the assay on A498 renal it was 83.3%; in the assay on MOLT-4 leukemia, 23%.

Source of the values: PubChem BioAssay (NCI).
